This is an account of results in PubChem BioAssay AID1347385 (Zoeller Lab, School of Medicine, Boston University, 2020).

Among all 20,000 compounds or so, about 85 (0.4%) were called active.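 Rule for the calls: active = cell survival signal 2 SD away from solvent-only control wells, confirmed on one or two retests; inactive = the rest.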 For the sample, actives were picked, then their nearest neighbours and some compounds at random.

The experiment is described as follows: phospholipid synthesis inhibitors, CHO cells, primary screen, ZR-82 cells, Enamine library, screen 3 (AID 1347385).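 Note: 3 h compound exposure then viability read about one day after UV.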 To be noted: ZR-82 CHO cells, pyrene fatty acid UV survival, CellTiter Blue, peroxisome-deficient CHO-K1 mutant line, plus DGAT-1, DGAT-2 and ACAT inhibitors; at 10 µM unless noted. For orientation: The colour change of resazurin is a common sign of viable cells or microbes.
As for `FC(F)Sc1nc(-c2ccc(Br)cc2)nc2ccccc12`, the outcome was inactive.
The same measure for `CN(C)C(=O)CN(C)C(=O)CN1C(=O)NC2(CCCCCC2)C1=O`: “inactive”; for `Clc1ccc(Cl)c(-c2ccc(-c3ncc(-c4cccs4)o3)o2)c1`: “inactive”.
As to `CCOC(=O)/C(=C\c1ccc(C)s1)c1nc2sc(C)c(C)c2c(=O)[nH]1`, the outcome was inactive.
Regarding `Nc1c(Cl)cc(NC(=S)Nc2ccc(SC(F)F)cc2)cc1Cl`, the outcome was inactive.
The same measure for `CC1(C)CCCC(C)(C)N1Sc1ccccc1`: “inactive”; for `O=C(Nn1c(-c2cccs2)nc2sc3c(c2c1=O)CCCC3)c1cccs1`: “inactive”.
The same measure for `CC1=C(C(C)C)Nc2nnnn2C1c1ccc(Br)cc1` (configuration not stated): “inactive”.
Then `Nc1ccc([N+](=O)[O-])c(OC(F)F)c1`, with “inactive”.
As for `Cc1nnc(NC(=O)NCC2(C)CC(NC(=O)Nc3nnc(C)s3)CC(C)(C)C2)s1` (configuration not stated), the result was inactive.
Then `Cc1sc2nc(-c3cccs3)nc(Sc3nnc(C4CC4)o3)c2c1C`, with “inactive”; and `OC(Cc1nc2ccccc2[nH]1)c1nc2ccccc2[nH]1` (configuration not stated), with “inactive”.
Regarding `Cc1cc(NC(=O)Cn2c(=O)/c(=C\c3ccc(C)s3)s/c2=C\C(=O)C(C)(C)C)no1`, the result was inactive.
As to `Cc1cc(C)nc(SCc2cn3c(C)cc(C)nc3n2)n1`, the outcome was inactive.
Then `O=c1/c(=C/c2ccc(F)cc2)sc2n1CCN=2`, with “inactive”; and `O=[N+]([O-])/C(CN1CCOCC1)=C1/CCCN1`, with “inactive”; and `O=[N+]([O-])c1ccc2[nH]c(O)c(N=Nc3ccc(C(F)(F)F)cc3[N+](=O)[O-])c2c1`, with “inactive”.
Turning to `Clc1cc(CSc2nnnn2C2CC2)cc2c1OCCO2`, the result was inactive.
The same measure for `Fc1ccc(-c2nnc(-c3nnc(-c4ccc(F)cc4)c(-c4ccccc4)n3)nc2-c2ccccc2)cc1`: “inactive”; for `O=[N+]([O-])c1cc(S(=O)(=O)Nc2ccc(Cl)c(S(=O)(=O)N3CCOCC3)c2)ccc1Cl`: “inactive”; for `COc1ccccc1OCCOCCOc1ccccc1OC`: “inactive”.
Then `Cc1ccc(C2=Nn3cc(-c4ccccc4)nc3SC2)cc1`, with “inactive”.
With `O=c1oc2ccccc2c(O)c1C=Nc1ccccc1Br`, the result was inactive.
As for `S=C(NCCc1ccccc1)N/N=C1\CC2CC=CC12` (configuration not stated), the outcome is “inactive [setting not given]”.
Then `CCOC(=O)/C=C1\SCC(=O)N1CCSc1nnc(C)s1`, with “inactive”; and `C(=N\Nc1nncc2ccccc12)/c1ccc(N2CCOCC2)s1`, with “inactive [setting not given]”.
With `Cc1cc(C(=O)Cn2cnc3c2c(=O)n(C)c(=O)n3C)c(C)n1CCC1=CCCCC1`, the outcome was inactive.
Turning to `O=C(Nc1ccccc1)Nc1ccc(Cl)c(Cl)c1`, the outcome was active.
The same measure for `Cc1sc2ncnc(SCC(=O)c3c(N)n(CC(C)C)c(=O)n(C)c3=O)c2c1C`: “inactive”; for `O=C1CN(Cc2csc(-c3cccs3)n2)CCN1`: “inactive”.
For the compound `Fc1ccc(NC(=S)NNc2ccnc3cc(Cl)ccc23)cc1Cl`, the result was inactive.
Turning to `CC(C)(C)C1CCC(C(=O)OCC(=O)c2ccc(Cl)s2)CC1` (configuration not stated), the result was inactive.
Then `CCOC(=O)c1c(C)[nH]c(C(=O)Cn2ncc(Cl)c(Cl)c2=O)c1C`, with “inactive”; and `Cn1cc(-c2nn(-c3ccccc3)cc2/C=N/NC(N)=S)c2ccccc21`, with “inactive [setting not given]”.
`Cc1noc(C)c1COc1ncnc2sc3c(c12)CCCC3`: the outcome was inactive.
Then `O=C1OC(c2ccccc2)=N/C1=C\c1ccc(C(F)(F)F)cc1`, with “inactive”.
Then `Nc1nc(SCC(=O)NCCN2CCOCC2)nc2sc3c(c12)CCC3`, with “inactive”.
As to `O=C(O)CCN1C(=O)C2CC=CCC2C1=O` (configuration not stated), the result was inactive.
The same measure for `O=[N+]([O-])c1c(Sc2nnnn2-c2ccccc2)nc2sccn12`: “inactive”; for `CC(C)(C)c1cnnn1-c1ccc([N+](=O)[O-])cc1`: “inactive”; for `O=C1Nc2ccc([N+](=O)[O-])cc2/C1=N/n1cnnc1`: “inactive [setting not given]”.
With `CC(C)CNC(=O)NC(=O)C1CCCCC1`, the outcome was inactive.
As to `CN(C)/N=C/C=C1\CCC/C(=C\c2cc(Br)cs2)C1=O`, the outcome is “inactive [setting not given]”.
Then `O=S(=O)(c1ccc(F)cc1F)N1c2cccc3cccc(c23)S1(=O)=O`, with “inactive”; and `O=[N+]([O-])c1ccc(NN=C2C3CC4CC(C3)CC2C4)c(S(=O)(=O)Nc2ccc(Cl)cc2)c1`, with “inactive”.
Then `COc1ccc(OCCN2CCN(C(=N)N)CC2)cc1`, with “inactive”; and `O=S1(=O)CCC(N(Cc2ccco2)S(=O)(=O)c2ccc(S(=O)(=O)N3CCCC3)cc2)C1` (configuration not stated), with “inactive”.
The same measure for `Cn1/c(=N/N=C/C(Cl)=C/c2ccccc2)sc2ccccc21`: “inactive [setting not given]”; for `COc1ccc(C2=CC(c3ccc(OC)c(OC)c3)n3ncnc3N2)cc1OC` (configuration not stated): “inactive”.
In the case of `C=CCOc1c(Cl)cc(S(=O)(=O)c2cc(Cl)c(O)c(Cl)c2)cc1Cl`, the outcome was inactive.
Then `Nc1nnc(SCC(=O)O)s1`, with “inactive”.
`CC(C)CC(C(=O)NNC(=O)c1ccco1)N1C(=O)C2CC=CCC2C1=O` (configuration not stated): the outcome was inactive.
Then `O=C(O)c1sc2cc(F)ccc2c1Cl`, with “inactive”; and `Clc1ccc2c(NN=C3c4ccccc4-c4ccccc43)ccnc2c1`, with “active”.
Take `C#CCN=Cc1c(O)n(CCOC)c(=S)[nH]c1=O`: the result was inactive.
Then `CC(C)CN(C1CCS(=O)(=O)C1)S(=O)(=O)c1ccc(Cl)cc1` (configuration not stated), with “inactive”.
Then `CCCCn1c(N)c(N(CC)C(=O)/C=C/c2ccco2)c(=O)[nH]c1=O`, with “inactive”; and `O=C(C1CCCCC1)N1N=C2/C(=C/c3ccco3)CCCC2C1c1ccco1` (configuration not stated), with “inactive”; and `O=S1(=O)N=C(N2CCC(c3nc4ccccc4o3)CC2)c2ccccc21`, with “inactive”.
The same measure for `CCCCNC(=S)N(C)/N=C1\C(=O)Nc2ccc([N+](=O)[O-])cc21`: “inactive [setting not given]”; for `Fc1ccc(NC(=S)Nc2ccc(SC(F)F)cc2)cc1Cl`: “active”; for `O=S(=O)(c1ccc(F)c(F)c1)N1CCN(c2ccc(O)cc2)CC1`: “inactive”.
With `NC(=S)c1cccc(Br)c1`, the outcome was inactive.
For `CC1CNC(=O)NC1=O` (configuration not stated), the outcome was inactive.
For `O=[N+]([O-])c1ccc(-n2nnc3ccccc32)c(Cl)c1`, the outcome was inactive.
The same measure for `FC(F)Oc1ccc(C2Oc3ccccc3C3CC(c4ccccc4)=NN32)cc1` (configuration not stated): “inactive”.
The same measure for `O=c1/c(=C/c2ccccc2I)sc2nc3ccccc3n12`: “inactive”; for `O=C(NC1CCCCCCC1)c1ccc(=O)[nH]c1`: “inactive”.
In the case of `FC(F)Oc1ccc(Cl)c(C2Nc3ccccc3-c3nc4ccccc4n32)c1` (configuration not stated), the outcome was inactive.
The same measure for `O=C(NC1=NCCS1)C1CC2CCCC(C1)C2=O` (configuration not stated): “inactive”; for `Cc1cc(-c2csc(N)n2)c(C)c(C)c1C`: “inactive”; for `COCCNC(=O)NC(=O)N(C1CCCCC1)S(C)(=O)=O`: “inactive”.
